From PubChem BioAssay
This is a sample that favours compounds with a hit; in the whole collection about 28% have one here.
CYP2C9 activ = activators of human CYP2C9 | recombinant CYP2C9, luciferin-H conversion, luminescence; active compounds read high; factor 1 = untreated enzyme, 0 = blocked | AID 1024 | activation factor at 5 µM | hit rate 1.4% among 96,000;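 active means activation factor of 2 or more for CYP2C9 at a 5 µM dose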
CYP2C19 act = cytochrome P450 2C19 (human) activation; P33261; recombinant CYP2C19, luciferin-H EGE luminescence; active compounds read high; 0 = fully inhibited enzyme, 1 = untreated enzyme; activation factor at 5 µM; 96,000 tested, under 10 active; AID 1025;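 active means activation factor of at least 2 at 5 µM in the primary screen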
Target sequence (P33261 whole entry, looked up): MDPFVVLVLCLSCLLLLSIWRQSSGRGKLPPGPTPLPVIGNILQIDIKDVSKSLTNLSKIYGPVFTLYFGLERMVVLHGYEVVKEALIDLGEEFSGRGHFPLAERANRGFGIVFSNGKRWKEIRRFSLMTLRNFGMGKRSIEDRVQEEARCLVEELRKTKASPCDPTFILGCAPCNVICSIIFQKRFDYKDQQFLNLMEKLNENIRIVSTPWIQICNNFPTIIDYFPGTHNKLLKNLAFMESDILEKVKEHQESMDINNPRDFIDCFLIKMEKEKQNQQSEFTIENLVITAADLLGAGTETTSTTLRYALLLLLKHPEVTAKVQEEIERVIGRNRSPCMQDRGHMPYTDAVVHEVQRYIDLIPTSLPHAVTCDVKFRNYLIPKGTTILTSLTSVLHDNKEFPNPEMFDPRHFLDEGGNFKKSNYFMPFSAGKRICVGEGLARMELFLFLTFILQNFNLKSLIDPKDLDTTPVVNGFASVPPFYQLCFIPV
CYP2C19 inhib = inhibitors of human CYP2C19 | inhibition, % at 5 µM | CYP2C19 Supersomes, luciferin-H EGE luminescence, 30 min | AID 778 | hit rate 21% among 96,000;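 active means CYP2C19 inhibition above a set limit at 5 µM in the primary screen, cut at about 50% in these data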
Pyk2 oligo antag = blocks oligomerization of human Pyk2 in cells; AID 1347419; hit rate 0.83% among 99,000; Q293 cells, Pyk2 FERM NanoBiT luminescence; active compounds read low; z-score (the deposit names both 25 µM and 10 µM);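 active means Z-score of -3 or lower, scaled per plate to the spread of control and sample wells; inactive means z-score above -3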;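 further: negative z-score means lost luminescence so less FERM oligomerization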
CYP2C9 inhib = human CYP2C9 inhibition. P11712. CYP2C9 Supersomes, luciferin-H conversion, luminescence. inhibition, % at 5 µM. hit rate 20% among 96,000. AID 777;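 active means blocking of liver enzyme CYP2C9 beyond about 50% at 5 µM, limit read from the data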
Of the large screens only hits and unclear results are named; the others gave an inactive call.

CCOc1ccccc1NC(=O)CSc1nnc(-c2ccco2)o1	none
CCCCNC(=O)CSc1nnc(Cc2ccccc2)n1CC	none (no result: CYP2C9 activ, CYP2C19 act, CYP2C19 inhib, CYP2C9 inhib)
O=C(COc1ccc(/C=N/NS(=O)(=O)c2ccccc2)cc1)NCc1ccccc1	none
Nc1ccc2c(c1)COc1ccccc1O2	CYP2C19 inhib 69
O=C(CCCOc1ccccc1)Nc1ccc(S(=O)(=O)N2CCOCC2)cc1	CYP2C19 inhib 55, CYP2C9 inhib 70
CNC(=O)N(C1=NCC(C)(C)S1)c1ccc(F)c(Cl)c1	CYP2C19 inhib 91, CYP2C9 inhib 51 (no result: Pyk2 oligo antag)
CC(=O)c1cccc(N(C(=O)c2ccccn2)C(C(=O)NC2CCCCC2)c2cccs2)c1 (stereo not drawn)	none
Cc1nn(-c2ccccc2)c(/N=C/c2ccc(O)cc2)c1-c1ccccc1	none (no result: CYP2C9 activ, CYP2C19 act, CYP2C19 inhib, CYP2C9 inhib)
CSc1nnc2n(Cc3ccccc3)c(=O)c3c4c(sc3n12)COC(C(C)C)C4 (stereo not drawn)	none (no result: Pyk2 oligo antag)
COc1ccc(/C=C2/SC(c3ccc(C)cc3)=NC2=O)cc1OC	CYP2C9 inhib 61.4
COc1cc2c(cc1NS(=O)(=O)N1CCCCC1)oc1ccccc12	CYP2C19 inhib 70.5
COc1ccc(NC(=O)CCC2CCCC2)cc1OC	CYP2C19 inhib 94.9
O=C(NCCCCc1ccccc1)C12CN(Cc3ccccc3)CC1C(c1cccc([N+](=O)[O-])c1)=NO2 (stereo not drawn)	none (no result: Pyk2 oligo antag)
Cc1cc(C(=O)N2CCC(Cc3ccccc3)CC2)ccc1[N+](=O)[O-]	CYP2C19 inhib 78
O=C(Nc1ccc2nn(-c3ccccc3)nc2c1)c1ccc2c(c1)OCCO2	CYP2C19 inhib 58.9, CYP2C9 inhib 55.5
C/C(N)=C(/C#N)C(=O)CSc1nc2ccc(C)cc2[nH]1	CYP2C19 inhib 88, CYP2C9 inhib 63
O=C(C1CCCO1)N1CCC(O)(c2ccccc2)CC1 (stereo not drawn)	none
CC(C)(C)c1ccc(C2CC2C(=O)N/N=C\c2cc3ccccc3nc2Cl)cc1 (stereo not drawn)	CYP2C9 inhib 62
CCn1c(NCc2ccc(N(C)C)cc2)nc2ccccc21	CYP2C19 inhib 72.4
Cc1nn(C)c(C(=O)N/N=C/c2ccc(C(F)(F)F)cc2)c1[N+](=O)[O-]	none (no result: CYP2C9 activ, CYP2C19 act, CYP2C19 inhib, CYP2C9 inhib)
COc1ccc2cc3c(N)nn(C(=O)Cc4ccccc4OC)c3nc2c1	CYP2C19 inhib 78, CYP2C9 inhib 75 (no result: Pyk2 oligo antag)
Cc1ccc(S(=O)(=O)N2CCOCC2)cc1NC(=O)Cn1cc(C(F)(F)F)cc(Cl)c1=O	none (no result: CYP2C9 activ, CYP2C19 act, CYP2C19 inhib, CYP2C9 inhib)
CCn1c(COc2cccc3ccccc23)nnc1SCC(N)=O	none
O=C(C1CCCCC1)N1CCN(c2ccccc2F)CC1	none
COc1ccc(S(=O)(=O)Nc2ccc(C)cc2)cc1OC	CYP2C19 inhib 97.0, CYP2C9 inhib 62.0
CC1(C)CC(=O)C=C(NCC(=O)O)C1	none
CN(C)S(=O)(=O)c1c(Cl)cccc1Cl	none
CC(=O)Nc1ccc(S(=O)(=O)NCCSc2ccccn2)cc1	none
Cc1ccc(Oc2ncc(CN3CC(C)OC(C)C3)s2)cc1 (stereo not drawn)	none
NC/C(=N\O)c1ccc(Cl)cc1Cl	CYP2C19 inhib 80, CYP2C9 inhib 52
Cc1cc(C)n(-c2ccc(C(=O)NCc3ccc4c(c3)OCO4)cc2)n1	none
Cc1ccccc1-n1c(SC(C)C(=O)N2CCN(C)CC2)nc2ccccc2c1=O (stereo not drawn)	none
O=C(NC1CC1)C1C2C3C4CC5C3C5C4C12 (stereo not drawn)	none
CCCc1nc(N)sc1C(=O)OCC	CYP2C19 inhib 55
CN(C)S(=O)(=O)c1cccc(C(=O)N2CCN(Cc3ccccc3)CC2)c1	CYP2C19 inhib 53
O=C(/C=C/c1ccccc1)c1ccccn1	CYP2C19 inhib 51.2
COc1ccccc1-c1c(C(F)(F)F)oc2cc(OC(=O)c3ccccc3[N+](=O)[O-])ccc2c1=O	CYP2C19 inhib 54.8, CYP2C9 inhib 62.2
Cn1c(CN2CCCCC2)nc2cc(NC(=O)c3cccs3)ccc21	CYP2C19 inhib 98.6, CYP2C9 inhib 87.0
COc1ccccc1NC(=O)C1=C(C)Nc2nc(-c3cccs3)nn2C1c1cccnc1 (stereo not drawn)	none (no result: Pyk2 oligo antag)
CCn1c2ccccc2c2cc(C3C(C#N)=C(N)OC4=C3C(=O)CC(C)(C)C4)ccc21 (stereo not drawn)	CYP2C9 inhib 57 (no result: Pyk2 oligo antag)
CCOCCC(=O)Nc1cc(Cl)ccc1OC	none
CCc1ccc(N2CSC3=C(C#N)C(c4cccs4)CC(=O)N3C2)cc1 (stereo not drawn)	none
COc1ccccc1N1CCN(Cc2cccs2)CC1	CYP2C19 inhib 93.5
CC1Cc2ccccc2N1C(=O)c1cc2sccc2n1Cc1ccc(F)cc1 (stereo not drawn)	none (no result: CYP2C9 activ, CYP2C19 act, CYP2C19 inhib, CYP2C9 inhib)
Cc1ccc(C2CC(c3cccs3)=NN2C(=O)CSC2=NN3CCCC(=O)N=C3S2)cc1 (stereo not drawn)	CYP2C19 inhib 91.1, CYP2C9 inhib 81.6 (no result: Pyk2 oligo antag)
O=C(NNS(=O)(=O)c1ccccc1[N+](=O)[O-])c1cccc([N+](=O)[O-])c1	none (no result: CYP2C9 activ, CYP2C19 act, CYP2C19 inhib, CYP2C9 inhib)
COCCn1nnnc1CN1CCN(c2cccc(C(F)(F)F)c2)CC1	CYP2C19 inhib 78
COc1ccc(Cc2nc(-c3cccc(C)c3)no2)cc1	none
CCOC(=O)c1[nH]c(C)c(CN(CCc2ccc(OC)c(OC)c2)C(=O)CCCC(=O)O)c1C	none
COc1ccc(CNC(=O)CSc2nnc(Cn3nnc4ccccc43)n2C)cc1	none
COc1ccc(S(=O)(=O)N2CCN(C(=O)CCC3CCCC3)CC2)cc1	CYP2C19 inhib 55
CC(=O)Nc1cccc(N(C)S(C)(=O)=O)c1	none
Cc1cccc2sc(NC(=O)Cn3cccc3)nc12	CYP2C9 inhib 56 (no result: Pyk2 oligo antag)
COc1ccc(C(C)=O)cc1CSc1nnc(C)n1-c1ccccc1	none (no result: CYP2C9 activ, CYP2C19 act, CYP2C19 inhib, CYP2C9 inhib)
COc1ccc(S(=O)(=O)Cc2ccc(C(=O)N3CCN(c4cccc(C)c4C)CC3)o2)cc1	CYP2C19 inhib 55.5, CYP2C9 inhib 75.8 (no result: Pyk2 oligo antag)
COc1cccc(-c2nc(CS(=O)(=O)CC(=O)N3CCc4ccccc43)c(C)o2)c1	none (no result: Pyk2 oligo antag)
COc1cccc(N2CCN(C(c3ccccn3)c3nnnn3C(C)(C)C)CC2)c1 (stereo not drawn)	none (no result: CYP2C9 activ, CYP2C19 act, CYP2C19 inhib, CYP2C9 inhib)
CC1CN(S(=O)(=O)c2ccc(NC(=O)c3cc(-c4ccccc4O)n[nH]3)cc2)CC(C)O1 (stereo not drawn)	Pyk2 oligo antag -3.07
Cc1ccc(C(=O)Nc2ccccc2N2CCN(C(=O)C(C)C)CC2)cc1C	CYP2C19 inhib 75.9, CYP2C9 inhib 89.1
Cc1cc(C)c(NC(=O)CCCOC(=O)C2=COCCO2)c(C)c1	none
CC(C)(C)n1ncc2c(=O)n(CC(=O)c3ccc(Cl)cc3)cnc21	none
O=C(O)c1ccc(NS(=O)(=O)c2ccc(Cl)cc2)cc1	none
Cc1cc(NC(=O)CSc2nnc3c(C)cc4cc5c(cc4n23)OCO5)no1	none (no result: Pyk2 oligo antag)
CCCCNC(=S)NNC(=O)c1ccco1	none (no result: CYP2C9 activ, CYP2C19 act, CYP2C19 inhib, CYP2C9 inhib)
CCOC(=O)c1cc(Br)c(=O)n2ccccc12	none
